Reference: the supplement of paper PMC10849652
Of roughly 7,900 targets only a part is listed; those with a hit were picked by preference. About 0.6% of all pairs of compound and target were hits.

How the values were obtained:
Assay in all cases: log2 fold change, soluble protein after heating vs DMSO (PISA); higher = thermal stabilisation; K562 cells, 10 uM, 30 min; active = over 0.2 and 3.5 SD of the protein, either way, in both replicates (recomputed)
[1] = compound: C1=CC=C(C=C1)[C@H](COC2=CC3=C(C=C2)NC(=O)N3)NC(=O)C4=CC=CN(C4=O)CC5=CC(=C(C=C5)F)F
Summary of the method: (§1)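 K562 cells (2×10^6 cells/mL) were treated with 10 μM compound for 30 min, and aliquots were heated for 3 min over 48°C-58°C. Pooled aliquots were extracted in PBS with 0.5% NP-40 at 4°C, and the supernatant after 21,000xg for 90 min was measured by TMTpro 16plex LC-MS/MS with channel sums equalised. Reported thermal stability, relative to control samples and from duplicates, is a log2 fold change.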

[2] = compound: CC1=C(SC2=C1C(=N[C@H](C3=NN=C(N32)C)CC(=O)N)C4=CC=C(C=C4)Cl)C
Summary of the method: as §1

[3] = compound: CC1=C2C(=CC=C1)N=C(N(C2=O)C3=CC=CC=C3C)CN4C=NC5=C(N=CN=C54)N
Summary of the method: as §1

[4] = compound: Cc1sc2c(c1C)C(c1ccc(Cl)cc1)=N[C@@H](CC(=O)OC(C)(C)C)c1nnc(C)n1-2
Summary of the method: as §1

[5] = compound: c1ccc([C@@H]2C[C@H]2NC2CCNCC2)cc1
Summary of the method: as §1

Measured: log2 fold change

NIPSNAP2 (UniProt O75323)
Sequence of UniProt O75323 (O75323 whole entry, looked up): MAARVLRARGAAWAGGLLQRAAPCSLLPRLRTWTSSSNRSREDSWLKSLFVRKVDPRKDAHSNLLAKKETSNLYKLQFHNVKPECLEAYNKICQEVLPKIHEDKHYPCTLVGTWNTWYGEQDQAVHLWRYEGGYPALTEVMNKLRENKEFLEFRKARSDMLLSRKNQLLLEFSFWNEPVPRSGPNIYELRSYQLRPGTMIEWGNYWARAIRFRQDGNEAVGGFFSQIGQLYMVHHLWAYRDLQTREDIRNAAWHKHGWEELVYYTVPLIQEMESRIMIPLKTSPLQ
inactive: [1] -0.038 | [2] 0.008 | [3] 0.036 | [4] -0.019 | [5] -0.051

NSDHL (UniProt Q15738)
Sequence of UniProt Q15738 (Q15738 whole entry, looked up): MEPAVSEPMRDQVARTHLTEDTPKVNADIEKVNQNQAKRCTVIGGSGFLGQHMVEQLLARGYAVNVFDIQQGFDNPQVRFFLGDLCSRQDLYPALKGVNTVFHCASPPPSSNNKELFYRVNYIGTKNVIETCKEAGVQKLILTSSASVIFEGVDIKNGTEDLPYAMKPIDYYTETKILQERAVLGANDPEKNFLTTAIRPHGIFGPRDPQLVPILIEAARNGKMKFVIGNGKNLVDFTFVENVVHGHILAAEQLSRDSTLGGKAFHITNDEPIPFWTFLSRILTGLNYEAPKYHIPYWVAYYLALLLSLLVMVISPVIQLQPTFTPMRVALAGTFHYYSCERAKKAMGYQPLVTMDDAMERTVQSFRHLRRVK
inactive: [1] 0.029 | [2] 0.047 | [3] 0.019 | [4] 0 | [5] -0.034

NFYC (UniProt Q13952)
inactive: [1] 0.002 | [2] 0.063 | [3] 0.036 | [4] 0.014 | [5] -0.014

NSMCE2 (UniProt Q96MF7)
Sequence of UniProt Q96MF7 (Q96MF7 whole entry, looked up): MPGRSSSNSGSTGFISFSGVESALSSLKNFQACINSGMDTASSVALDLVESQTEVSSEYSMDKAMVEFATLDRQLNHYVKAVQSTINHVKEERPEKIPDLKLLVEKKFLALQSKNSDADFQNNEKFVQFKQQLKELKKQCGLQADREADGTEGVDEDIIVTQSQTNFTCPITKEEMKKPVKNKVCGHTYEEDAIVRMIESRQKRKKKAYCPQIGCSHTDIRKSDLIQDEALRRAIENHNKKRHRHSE
inactive: [1] 0.074 | [2] 0.031 | [3] 0.075 | [4] 0.004 | [5] -0.017

NFATC2 (UniProt Q13469)
Sequence of UniProt Q13469 (Q13469 whole entry, looked up): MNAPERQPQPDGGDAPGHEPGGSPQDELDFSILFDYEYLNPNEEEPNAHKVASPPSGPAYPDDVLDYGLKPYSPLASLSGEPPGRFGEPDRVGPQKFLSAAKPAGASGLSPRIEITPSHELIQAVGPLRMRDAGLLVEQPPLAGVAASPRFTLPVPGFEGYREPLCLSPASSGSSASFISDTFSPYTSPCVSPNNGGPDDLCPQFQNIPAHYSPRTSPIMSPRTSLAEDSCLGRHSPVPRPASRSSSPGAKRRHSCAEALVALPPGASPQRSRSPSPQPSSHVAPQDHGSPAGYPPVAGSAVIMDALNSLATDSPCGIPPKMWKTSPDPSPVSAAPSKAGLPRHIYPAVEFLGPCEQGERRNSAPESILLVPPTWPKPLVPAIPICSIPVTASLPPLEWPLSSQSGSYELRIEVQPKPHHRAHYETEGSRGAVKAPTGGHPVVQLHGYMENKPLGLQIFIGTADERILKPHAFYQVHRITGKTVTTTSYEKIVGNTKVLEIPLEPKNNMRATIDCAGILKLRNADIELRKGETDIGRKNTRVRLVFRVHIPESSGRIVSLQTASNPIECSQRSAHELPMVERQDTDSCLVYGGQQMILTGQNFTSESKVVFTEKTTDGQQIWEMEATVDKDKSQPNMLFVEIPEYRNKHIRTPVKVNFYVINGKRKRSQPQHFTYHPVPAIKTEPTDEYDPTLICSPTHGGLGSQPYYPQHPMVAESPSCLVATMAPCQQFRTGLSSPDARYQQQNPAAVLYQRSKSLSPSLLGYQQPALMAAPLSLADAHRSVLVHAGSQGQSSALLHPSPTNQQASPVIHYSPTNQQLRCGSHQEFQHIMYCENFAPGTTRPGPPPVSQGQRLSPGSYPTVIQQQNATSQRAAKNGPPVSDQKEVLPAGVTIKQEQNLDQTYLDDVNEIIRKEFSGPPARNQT
inactive: [1] -0.063 | [2] 0.097 | [3] 0.077 | [4] 0.023 | [5] 0.021

MSH2 (UniProt P43246)
inactive: [1] -0.041 | [2] 0.051 | [3] 0.105 | [4] -0.037 | [5] 0.01

NANS (UniProt Q9NR45)
inactive: [1] -0.031 | [2] 0.065 | [3] 0.071 | [4] -0.015 | [5] -0.024

NSMCE4A (UniProt Q9NXX6)
Sequence of UniProt Q9NXX6 (Q9NXX6 whole entry, looked up): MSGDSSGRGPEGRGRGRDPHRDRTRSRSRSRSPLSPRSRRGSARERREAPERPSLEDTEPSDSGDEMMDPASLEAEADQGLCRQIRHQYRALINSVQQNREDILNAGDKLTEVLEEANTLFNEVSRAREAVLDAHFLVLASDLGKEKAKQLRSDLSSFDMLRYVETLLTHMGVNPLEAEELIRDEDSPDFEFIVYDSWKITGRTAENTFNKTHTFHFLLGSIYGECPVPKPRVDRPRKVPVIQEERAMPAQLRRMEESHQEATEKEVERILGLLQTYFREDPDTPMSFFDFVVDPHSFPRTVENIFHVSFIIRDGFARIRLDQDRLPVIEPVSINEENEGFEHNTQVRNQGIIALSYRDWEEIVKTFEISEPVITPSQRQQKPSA
inactive: [1] 0.123 | [2] 0.03 | [3] -0.088 | [4] -0.037 | [5] -0.014

MRPL50 (UniProt Q8N5N7)
inactive: [1] 0.11 | [2] 0.01 | [3] -0.079 | [4] -0.022 | [5] -0.05

MRPS16 (UniProt Q9Y3D3)
inactive: [1] -0.006 | [2] -0.033 | [3] -0.009 | [4] 0.014 | [5] -0.074

NUMB (UniProt P49757)
inactive: [1] 0 | [2] 0.035 | [3] 0.046 | [4] 0.023 | [5] -0.009

NR2C2 isoform 2 (UniProt P49116)
inactive: [1] -0.011 | [2] 0.046 | [3] 0.059 | [4] 0.042 | [5] 0.024

NA, A0A0B4J2A0
inactive: [1] -0.035 | [2] -0.005 | [3] 0.015 | [4] -0.097 | [5] -0.007

MT-ND2 (UniProt P03891)
Sequence of UniProt P03891 (P03891 whole entry, looked up): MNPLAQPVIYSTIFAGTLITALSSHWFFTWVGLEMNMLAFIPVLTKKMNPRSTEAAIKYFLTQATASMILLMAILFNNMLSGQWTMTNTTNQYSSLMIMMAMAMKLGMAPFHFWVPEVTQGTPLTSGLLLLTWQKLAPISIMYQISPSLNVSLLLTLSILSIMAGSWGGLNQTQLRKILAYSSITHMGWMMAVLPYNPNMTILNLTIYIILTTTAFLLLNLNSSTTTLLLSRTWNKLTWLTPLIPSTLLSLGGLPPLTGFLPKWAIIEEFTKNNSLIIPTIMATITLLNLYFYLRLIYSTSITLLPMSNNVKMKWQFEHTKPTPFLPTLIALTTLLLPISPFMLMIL
inactive: [1] 0.023 | [2] 0.123 | [3] -0.118 | [4] -0.03 | [5] -0.003

NEU1 (UniProt Q99519)
inactive: [1] -0.116 | [2] 0.004 | [3] 0.047 | [4] -0.043 | [5] -0.025

NMU (UniProt P48645)
inactive: [1] -0.109 | [2] 0.008 | [3] -0.03 | [4] 0.066 | [5] -0.086

OXA1L (UniProt Q15070)
inactive: [1] 0.014 | [2] -0.01 | [3] 0.018 | [4] 0 | [5] 0.009

MRPS6 (UniProt P82932)
inactive: [1] -0.084 | [2] 0.012 | [3] 0.052 | [4] 0.052 | [5] -0.022

P4HA2 (UniProt O15460)
inactive: [1] 0.006 | [2] -0.033 | [3] -0.014 | [4] -0.007 | [5] -0.043

NCBP2AS2 (UniProt Q69YL0)
inactive: [1] 0.02 | [2] 0.019 | [3] 0.048 | [4] -0.038 | [5] -0.003

NOP2 isoform 4 (UniProt P46087)
inactive: [1] 0.184 | [2] -0.494 | [3] -0.694 | [4] 0.409 | [5] -0.009

MRPS18B (UniProt Q9Y676)
inactive: [1] -0.055 | [2] -0.113 | [3] -0.041 | [4] 0.127 | [5] -0.078

NDUFAF6 (UniProt Q330K2)
inactive: [1] -0.048 | [2] 0.003 | [3] -0.006 | [4] 0.063 | [5] 0.024

NAP1L1 (UniProt P55209)
inactive: [1] -0.072 | [2] 0.003 | [3] 0.17 | [4] 0.013 | [5] 0.009

NSUN2 (UniProt Q08J23)
Sequence of UniProt Q08J23 (Q08J23 whole entry, looked up): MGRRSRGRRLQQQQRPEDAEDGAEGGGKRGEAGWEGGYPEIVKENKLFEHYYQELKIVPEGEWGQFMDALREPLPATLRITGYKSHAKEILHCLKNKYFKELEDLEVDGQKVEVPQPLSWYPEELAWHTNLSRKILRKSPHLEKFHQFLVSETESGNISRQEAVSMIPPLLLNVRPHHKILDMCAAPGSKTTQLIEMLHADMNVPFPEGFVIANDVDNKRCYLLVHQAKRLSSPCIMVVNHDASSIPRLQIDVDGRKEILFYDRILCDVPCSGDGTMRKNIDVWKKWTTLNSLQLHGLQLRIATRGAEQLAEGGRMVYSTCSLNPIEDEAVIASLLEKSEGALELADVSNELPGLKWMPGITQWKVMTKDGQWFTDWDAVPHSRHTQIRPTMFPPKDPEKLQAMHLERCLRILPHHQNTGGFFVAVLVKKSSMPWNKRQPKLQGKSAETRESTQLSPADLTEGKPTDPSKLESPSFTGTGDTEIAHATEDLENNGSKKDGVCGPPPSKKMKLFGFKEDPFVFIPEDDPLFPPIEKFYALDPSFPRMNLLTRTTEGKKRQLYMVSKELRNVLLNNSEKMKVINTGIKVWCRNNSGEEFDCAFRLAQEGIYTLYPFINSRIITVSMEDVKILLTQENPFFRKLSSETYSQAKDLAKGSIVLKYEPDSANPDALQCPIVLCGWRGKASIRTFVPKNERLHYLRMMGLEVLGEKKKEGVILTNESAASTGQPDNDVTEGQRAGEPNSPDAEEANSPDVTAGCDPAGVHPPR
inactive: [1] -0.019 | [2] 0.023 | [3] 0.003 | [4] 0 | [5] 0.003

NRDC isoform 2 (UniProt O43847)
Sequence of UniProt O43847 (O43847 whole entry, looked up): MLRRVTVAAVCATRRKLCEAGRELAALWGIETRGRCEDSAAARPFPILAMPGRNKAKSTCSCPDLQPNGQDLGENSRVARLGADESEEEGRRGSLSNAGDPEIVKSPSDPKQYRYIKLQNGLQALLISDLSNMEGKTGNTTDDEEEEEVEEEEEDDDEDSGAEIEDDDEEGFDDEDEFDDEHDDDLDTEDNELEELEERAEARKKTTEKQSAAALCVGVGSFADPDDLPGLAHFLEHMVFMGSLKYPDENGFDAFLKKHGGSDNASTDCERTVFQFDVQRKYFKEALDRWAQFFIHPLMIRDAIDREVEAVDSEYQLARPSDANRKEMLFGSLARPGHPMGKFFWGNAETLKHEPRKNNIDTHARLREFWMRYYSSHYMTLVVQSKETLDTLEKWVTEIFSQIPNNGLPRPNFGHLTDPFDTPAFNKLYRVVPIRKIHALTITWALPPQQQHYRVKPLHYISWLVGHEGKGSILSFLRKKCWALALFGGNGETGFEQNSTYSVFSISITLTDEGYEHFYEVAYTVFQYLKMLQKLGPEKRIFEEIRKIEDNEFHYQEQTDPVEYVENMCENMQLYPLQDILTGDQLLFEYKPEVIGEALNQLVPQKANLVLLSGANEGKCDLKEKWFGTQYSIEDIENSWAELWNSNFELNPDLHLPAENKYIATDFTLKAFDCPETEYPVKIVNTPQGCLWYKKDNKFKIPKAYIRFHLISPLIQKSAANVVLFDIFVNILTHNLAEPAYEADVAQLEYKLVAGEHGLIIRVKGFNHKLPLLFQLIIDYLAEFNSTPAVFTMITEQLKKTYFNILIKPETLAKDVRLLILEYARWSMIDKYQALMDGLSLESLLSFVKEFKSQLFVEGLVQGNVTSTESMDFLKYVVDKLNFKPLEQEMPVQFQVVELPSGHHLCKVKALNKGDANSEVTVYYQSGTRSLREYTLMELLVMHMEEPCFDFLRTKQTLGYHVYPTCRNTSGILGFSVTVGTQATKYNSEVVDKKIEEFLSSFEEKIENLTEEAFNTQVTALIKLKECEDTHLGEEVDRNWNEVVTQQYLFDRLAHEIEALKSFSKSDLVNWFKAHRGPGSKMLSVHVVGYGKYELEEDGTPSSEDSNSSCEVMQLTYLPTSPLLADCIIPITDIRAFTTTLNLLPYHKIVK
inactive: [1] -0.058 | [2] 0.04 | [3] 0.037 | [4] -0.023 | [5] 0

OXSM (UniProt Q9NWU1)
Sequence of UniProt Q9NWU1 (Q9NWU1 whole entry, looked up): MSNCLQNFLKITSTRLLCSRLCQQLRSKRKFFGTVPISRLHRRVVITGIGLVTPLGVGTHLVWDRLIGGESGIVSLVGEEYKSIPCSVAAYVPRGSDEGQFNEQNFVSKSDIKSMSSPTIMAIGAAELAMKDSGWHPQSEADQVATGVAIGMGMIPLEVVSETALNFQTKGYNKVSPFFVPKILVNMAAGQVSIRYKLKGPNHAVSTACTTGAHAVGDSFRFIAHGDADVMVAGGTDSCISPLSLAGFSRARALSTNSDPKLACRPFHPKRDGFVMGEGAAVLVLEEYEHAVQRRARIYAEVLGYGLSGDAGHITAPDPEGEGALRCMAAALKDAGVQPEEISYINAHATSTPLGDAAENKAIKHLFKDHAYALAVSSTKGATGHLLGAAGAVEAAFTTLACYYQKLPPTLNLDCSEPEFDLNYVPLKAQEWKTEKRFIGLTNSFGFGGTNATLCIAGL
inactive: [1] 0.072 | [2] -0.007 | [3] 0.045 | [4] -0.007 | [5] 0.036
